Results filed as inconclusive are left out. Calls of active or inactive are those of the source. Calls follow the shape of the dose curve; as a rule, active = well fitted inhibition curve with a large enough effect; inconclusive = small, poorly fitted or top-dose-only effect; inactive = flat fitted curve, though single readings scatter.
What follows are molecules tested against Dual specificity protein kinase CLK4 (Homo sapiens) (UniProt Q9HAZ1) (assay: Confirmation Assay for Inhibitors of Clk4 (Kinase-Glo Assay): KU probe). Settings: recombinant Clk4, Kinase-Glo ATP luminescence; series mostly up to 76.9 µM.
Sequence of Dual specificity protein kinase CLK4 (Homo sapiens) (Q9HAZ1 whole entry, looked up): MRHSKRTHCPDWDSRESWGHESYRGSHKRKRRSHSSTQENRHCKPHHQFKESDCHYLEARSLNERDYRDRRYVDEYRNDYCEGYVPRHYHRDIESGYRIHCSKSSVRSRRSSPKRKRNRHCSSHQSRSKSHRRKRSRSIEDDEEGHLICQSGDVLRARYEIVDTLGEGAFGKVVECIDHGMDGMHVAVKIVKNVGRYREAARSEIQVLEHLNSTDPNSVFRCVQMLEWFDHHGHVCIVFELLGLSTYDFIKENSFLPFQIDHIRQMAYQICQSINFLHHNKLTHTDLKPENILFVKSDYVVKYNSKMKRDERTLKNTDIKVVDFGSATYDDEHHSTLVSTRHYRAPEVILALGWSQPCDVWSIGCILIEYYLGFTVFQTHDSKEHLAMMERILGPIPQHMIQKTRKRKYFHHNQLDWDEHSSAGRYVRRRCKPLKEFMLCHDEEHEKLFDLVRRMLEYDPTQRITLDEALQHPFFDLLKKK
Method in brief: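 RS repeat peptide (100 uM) and ATP (1 uM) phosphorylated by 25 nM Clk4 (final) in Tris pH 7.5 with MgCl2, EGTA, DTT and Triton X-100. After 4.5 h at room temperature, remaining ATP read as Kinase-Glo luminescence.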

Potency, inactive:
O=C(Nc1ccnc(-c2ccc3c(c2)OCO3)n1)c1cnc(Cl)c(Cl)c1
Cc1noc(C)c1-c1nccc(NCc2ccc(Cl)c(Cl)c2)n1

Potency, active:
Clc1ccc(CNc2cc(-c3ccc4c(c3)OCO4)ncn2)cc1 2.32 µM
O=[N+]([O-])c1cc(Nc2nccc(-c3ccc4c(c3)OCO4)n2)cc(C(F)(F)F)c1 0.104 µM
Clc1ccc(CNc2nccc(-c3ccc4[nH]ncc4c3)n2)cc1Cl 0.026 µM
Cc1ccc(CNc2ccnc(-c3cccc(C#N)c3)n2)cc1 23.2 µM
Fc1cc(CNc2ccnc(-c3ccc4c(c3)OCO4)n2)cc(F)c1F 23.2 µM
c1coc(-c2ccnc(-c3ccc4c(c3)OCO4)n2)c1 8.23 µM
c1cncc(CNc2ccnc(-c3ccc4cn[nH]c4c3)n2)c1 0.292 µM
c1ccc2ncc(CNc3ccnc(-c4ccc5c(c4)OCO5)n3)cc2c1 29.2 µM
COc1cccc(-c2nccc(NCc3ccc(Cl)c(Cl)c3)n2)c1 14.6 µM
c1cncc(CNc2ccnc(-c3ccc4ccccc4c3)n2)c1 14.6 µM
Clc1ccc(CNc2ncncc2-c2ccc3c(c2)OCO3)cc1 5.82 µM
Clc1cc(Cl)cc(CNc2ccnc(-c3ccc4c(c3)OCO4)n2)c1 4.12 µM
Clc1ccc(CNc2cc(-c3ccc4c(c3)OCO4)ncn2)cc1Cl 4.63 µM
c1cc(-c2ccoc2)nc(-c2ccc3c(c2)OCO3)n1 4.12 µM
Cc1csc(CNc2ncnc3ccc(-c4ccc(C(=O)O)o4)cc23)n1 0.292 µM
Cc1csc(CNc2ncnc3ccc(-c4ccc(CO)o4)cc23)n1 0.923 µM
Nc1ncnc2c1c(I)cn2C1OC(CO)C(O)C1O (centres undefined) 0.0116 µM
COc1ccc(-c2ccnc(NCc3ccc(Cl)c(Cl)c3)n2)cc1OC 26 µM
Clc1ccc(CNc2ccnc(-c3cccnc3)n2)cc1 16.4 µM
COc1cccc(Nc2ncc3ncc(=O)n(CCc4ccccc4)c3n2)c1 0.0923 µM
Clc1ccc(CNc2nccc(-c3ccc4c(c3)OCCO4)n2)cc1Cl 0.116 µM
c1nc(NCC2CCCOC2)c2cc(-c3ccc4c(c3)OCO4)ccc2n1 (centres undefined) 0.0654 µM
Clc1ccc(CNc2ccnc(-c3cccnc3)n2)cc1Cl 13 µM
Clc1ccc(CNc2nccc(-c3ccc4c(c3)OCO4)n2)cc1 0.0519 µM
Clc1ccc(CNc2ncncc2-c2ccc3c(c2)OCO3)cc1Cl 0.582 µM
CCCNc1ncnc2ccc(-c3ccc4c(c3)OCO4)cc12 0.0582 µM
Brc1cc(Br)cc(CNc2nccc(-c3ccc4c(c3)OCO4)n2)c1 0.0368 µM
